Measured values from the supplement of paper PMC11732987, “Enantioselective OTUD7B fragment discovery through chemoproteomics screening and high-throughput optimisation” (Communications Chemistry, 2025).

Tests used:
Assay in all cases: log2 ratio of Biotin-Ahx-Ub-VS probe labelling (fragment/DMSO); higher = less target engagement (more negative = stronger competition), active = hit call of the paper (q ≤ 0.05, log2 ratio ≤ -1)
Settings in all cases: compound concentration: 200 uM; treatment time: 3 h
USP42 = target: T1, USP42 (UniProt Q9H9J4)
T1 sequence (whole entry): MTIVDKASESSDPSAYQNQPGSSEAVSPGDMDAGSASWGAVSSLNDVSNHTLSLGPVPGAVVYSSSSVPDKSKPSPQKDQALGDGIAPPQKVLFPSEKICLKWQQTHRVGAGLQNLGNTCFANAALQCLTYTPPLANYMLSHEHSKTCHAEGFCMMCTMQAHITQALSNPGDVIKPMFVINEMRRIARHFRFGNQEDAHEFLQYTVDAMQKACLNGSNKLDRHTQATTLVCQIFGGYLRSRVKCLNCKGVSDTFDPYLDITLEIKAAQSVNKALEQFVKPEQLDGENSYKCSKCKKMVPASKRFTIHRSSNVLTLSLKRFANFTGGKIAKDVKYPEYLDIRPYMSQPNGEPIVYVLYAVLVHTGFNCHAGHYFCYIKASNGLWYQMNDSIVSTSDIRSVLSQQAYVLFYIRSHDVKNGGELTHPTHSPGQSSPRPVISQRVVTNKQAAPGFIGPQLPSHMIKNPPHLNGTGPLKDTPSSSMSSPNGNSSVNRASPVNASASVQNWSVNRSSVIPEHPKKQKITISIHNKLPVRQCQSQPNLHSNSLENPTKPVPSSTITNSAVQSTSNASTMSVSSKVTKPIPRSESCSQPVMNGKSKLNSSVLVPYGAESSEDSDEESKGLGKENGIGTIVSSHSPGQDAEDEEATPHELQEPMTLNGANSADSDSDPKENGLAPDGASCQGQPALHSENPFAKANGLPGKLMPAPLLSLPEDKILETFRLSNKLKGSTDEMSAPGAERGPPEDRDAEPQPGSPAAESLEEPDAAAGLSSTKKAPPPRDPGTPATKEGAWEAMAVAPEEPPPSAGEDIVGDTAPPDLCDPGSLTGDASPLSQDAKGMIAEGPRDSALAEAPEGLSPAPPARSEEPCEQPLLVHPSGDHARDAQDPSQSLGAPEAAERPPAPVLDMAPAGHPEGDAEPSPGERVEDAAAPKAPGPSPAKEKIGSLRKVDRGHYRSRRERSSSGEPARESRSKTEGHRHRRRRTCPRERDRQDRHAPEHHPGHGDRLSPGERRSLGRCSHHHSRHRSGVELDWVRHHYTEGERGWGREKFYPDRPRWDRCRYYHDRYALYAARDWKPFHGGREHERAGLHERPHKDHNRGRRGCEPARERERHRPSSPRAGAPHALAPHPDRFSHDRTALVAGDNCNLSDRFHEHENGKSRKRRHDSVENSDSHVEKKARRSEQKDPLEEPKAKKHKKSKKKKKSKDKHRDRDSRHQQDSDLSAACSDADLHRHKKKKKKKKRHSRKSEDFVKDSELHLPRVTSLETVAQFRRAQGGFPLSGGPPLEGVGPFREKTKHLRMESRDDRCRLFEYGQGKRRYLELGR
Procedure, shortened: (§1)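 Labelled DUBs from HEK293T lysate were NeutrAvidin-enriched, digested with LysC and trypsin, and run by diaPASEF LC-MS/MS. Before that, each 495 µg sample in Tris/CHAPS/IGEPAL buffer with protease inhibitors was treated in triplicate with fragment at 200 µM or vehicle for 3 h, then with Biotin-Ahx-Ub-VS at 0.5 µM final for 1 h. Values are average log2 ratios of fragment over vehicle by unpaired t-test, based on global-median-normalised Spectronaut label-free quantities from proteins with ≥2 unique peptides.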

USP46 = USP46 (UniProt P62068)
Procedure, shortened: as §1

USP47 = target: T2, USP47 (UniProt Q96K76)
T2 sequence (whole entry): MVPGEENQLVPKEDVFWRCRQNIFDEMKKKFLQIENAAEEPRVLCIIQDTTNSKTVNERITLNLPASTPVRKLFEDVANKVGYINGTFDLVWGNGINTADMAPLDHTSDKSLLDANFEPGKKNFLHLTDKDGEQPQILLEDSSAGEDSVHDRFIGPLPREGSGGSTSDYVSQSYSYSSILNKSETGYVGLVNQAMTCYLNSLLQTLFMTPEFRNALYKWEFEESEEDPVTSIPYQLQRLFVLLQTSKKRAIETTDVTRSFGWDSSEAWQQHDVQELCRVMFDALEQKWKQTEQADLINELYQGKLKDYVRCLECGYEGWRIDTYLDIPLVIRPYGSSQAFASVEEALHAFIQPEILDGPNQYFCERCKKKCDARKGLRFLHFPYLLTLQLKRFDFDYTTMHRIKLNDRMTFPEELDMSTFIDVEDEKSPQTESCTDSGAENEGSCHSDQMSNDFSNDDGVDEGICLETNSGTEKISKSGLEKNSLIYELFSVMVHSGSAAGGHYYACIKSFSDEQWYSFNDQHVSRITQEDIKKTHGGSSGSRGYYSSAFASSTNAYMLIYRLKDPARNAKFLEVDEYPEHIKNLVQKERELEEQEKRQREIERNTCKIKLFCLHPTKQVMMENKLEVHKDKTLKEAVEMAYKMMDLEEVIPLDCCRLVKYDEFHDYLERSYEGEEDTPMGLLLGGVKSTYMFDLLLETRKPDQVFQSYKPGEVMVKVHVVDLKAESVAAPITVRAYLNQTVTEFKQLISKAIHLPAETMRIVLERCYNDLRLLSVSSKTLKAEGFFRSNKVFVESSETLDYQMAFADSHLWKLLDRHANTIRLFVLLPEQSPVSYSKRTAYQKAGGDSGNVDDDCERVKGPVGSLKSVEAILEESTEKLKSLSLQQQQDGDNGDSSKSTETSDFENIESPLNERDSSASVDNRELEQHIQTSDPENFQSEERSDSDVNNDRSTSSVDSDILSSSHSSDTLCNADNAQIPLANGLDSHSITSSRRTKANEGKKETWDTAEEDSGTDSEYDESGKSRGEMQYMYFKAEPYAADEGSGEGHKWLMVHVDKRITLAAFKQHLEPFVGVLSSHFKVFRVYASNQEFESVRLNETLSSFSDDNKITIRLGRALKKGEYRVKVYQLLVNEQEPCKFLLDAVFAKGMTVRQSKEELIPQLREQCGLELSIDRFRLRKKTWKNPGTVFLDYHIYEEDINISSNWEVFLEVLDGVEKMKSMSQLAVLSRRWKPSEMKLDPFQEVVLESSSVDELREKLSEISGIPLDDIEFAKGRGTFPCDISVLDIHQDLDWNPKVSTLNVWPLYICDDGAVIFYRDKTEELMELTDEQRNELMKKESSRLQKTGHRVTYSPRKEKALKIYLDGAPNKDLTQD
Procedure, shortened: as §1

USP48 = target: T3, USP48 (UniProt Q86UV5)
T3 sequence (whole entry): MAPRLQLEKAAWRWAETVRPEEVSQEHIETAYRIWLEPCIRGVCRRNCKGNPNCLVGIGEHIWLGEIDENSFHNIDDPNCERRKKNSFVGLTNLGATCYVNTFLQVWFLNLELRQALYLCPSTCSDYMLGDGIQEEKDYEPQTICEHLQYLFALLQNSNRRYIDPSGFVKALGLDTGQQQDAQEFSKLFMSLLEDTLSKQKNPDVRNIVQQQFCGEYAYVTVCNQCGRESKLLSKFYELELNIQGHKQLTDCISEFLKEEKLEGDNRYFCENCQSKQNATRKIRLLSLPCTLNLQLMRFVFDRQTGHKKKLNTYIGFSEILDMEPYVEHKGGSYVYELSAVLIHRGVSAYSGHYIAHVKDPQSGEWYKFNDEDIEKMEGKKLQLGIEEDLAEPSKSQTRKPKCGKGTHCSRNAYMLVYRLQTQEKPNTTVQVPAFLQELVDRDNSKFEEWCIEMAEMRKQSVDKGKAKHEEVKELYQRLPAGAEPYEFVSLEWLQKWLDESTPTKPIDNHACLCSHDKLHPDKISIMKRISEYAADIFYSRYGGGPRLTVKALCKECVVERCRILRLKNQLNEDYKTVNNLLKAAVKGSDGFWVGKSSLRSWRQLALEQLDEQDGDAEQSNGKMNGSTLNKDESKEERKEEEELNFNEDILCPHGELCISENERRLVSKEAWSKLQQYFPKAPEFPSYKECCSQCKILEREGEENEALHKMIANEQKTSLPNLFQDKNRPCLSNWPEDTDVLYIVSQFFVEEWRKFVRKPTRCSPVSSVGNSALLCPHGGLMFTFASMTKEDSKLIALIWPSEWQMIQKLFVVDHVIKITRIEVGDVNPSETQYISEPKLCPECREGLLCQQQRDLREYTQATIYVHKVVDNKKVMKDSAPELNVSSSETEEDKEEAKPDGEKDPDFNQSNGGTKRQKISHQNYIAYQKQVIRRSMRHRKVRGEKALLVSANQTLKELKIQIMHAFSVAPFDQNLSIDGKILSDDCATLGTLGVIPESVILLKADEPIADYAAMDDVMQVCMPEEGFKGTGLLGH
Procedure, shortened: as §1

USP5 = target: T4, USP5 (UniProt P45974)
T4 sequence (whole entry): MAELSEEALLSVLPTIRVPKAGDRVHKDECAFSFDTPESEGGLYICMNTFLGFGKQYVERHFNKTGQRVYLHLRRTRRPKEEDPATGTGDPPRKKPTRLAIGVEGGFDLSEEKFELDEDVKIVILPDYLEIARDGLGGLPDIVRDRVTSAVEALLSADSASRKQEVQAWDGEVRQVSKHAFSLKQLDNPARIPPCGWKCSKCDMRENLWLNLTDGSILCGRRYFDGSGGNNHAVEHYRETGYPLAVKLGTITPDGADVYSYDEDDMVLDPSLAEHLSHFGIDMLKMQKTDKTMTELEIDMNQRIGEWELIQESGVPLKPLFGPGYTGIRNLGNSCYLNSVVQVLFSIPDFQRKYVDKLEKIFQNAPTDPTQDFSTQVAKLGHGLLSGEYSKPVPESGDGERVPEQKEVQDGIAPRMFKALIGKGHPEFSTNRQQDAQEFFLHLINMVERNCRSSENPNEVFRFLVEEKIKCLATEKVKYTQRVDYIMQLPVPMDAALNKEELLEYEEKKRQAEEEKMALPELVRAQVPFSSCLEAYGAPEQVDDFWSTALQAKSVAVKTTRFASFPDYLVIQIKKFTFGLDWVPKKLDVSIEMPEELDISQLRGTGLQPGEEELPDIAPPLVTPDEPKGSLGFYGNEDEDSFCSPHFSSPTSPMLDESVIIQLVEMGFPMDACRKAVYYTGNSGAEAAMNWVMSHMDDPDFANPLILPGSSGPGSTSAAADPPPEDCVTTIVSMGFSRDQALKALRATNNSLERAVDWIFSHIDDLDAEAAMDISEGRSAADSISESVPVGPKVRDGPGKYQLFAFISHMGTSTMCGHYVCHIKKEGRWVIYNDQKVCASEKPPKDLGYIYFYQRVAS
Procedure, shortened: as §1

USP54 = USP54 (UniProt Q70EL1)
Procedure, shortened: as §1

USP7 = USP7 (UniProt Q93009)
Procedure, shortened: as §1

USP8 = target: T5, USP8 (UniProt P40818)
T5 sequence (whole entry): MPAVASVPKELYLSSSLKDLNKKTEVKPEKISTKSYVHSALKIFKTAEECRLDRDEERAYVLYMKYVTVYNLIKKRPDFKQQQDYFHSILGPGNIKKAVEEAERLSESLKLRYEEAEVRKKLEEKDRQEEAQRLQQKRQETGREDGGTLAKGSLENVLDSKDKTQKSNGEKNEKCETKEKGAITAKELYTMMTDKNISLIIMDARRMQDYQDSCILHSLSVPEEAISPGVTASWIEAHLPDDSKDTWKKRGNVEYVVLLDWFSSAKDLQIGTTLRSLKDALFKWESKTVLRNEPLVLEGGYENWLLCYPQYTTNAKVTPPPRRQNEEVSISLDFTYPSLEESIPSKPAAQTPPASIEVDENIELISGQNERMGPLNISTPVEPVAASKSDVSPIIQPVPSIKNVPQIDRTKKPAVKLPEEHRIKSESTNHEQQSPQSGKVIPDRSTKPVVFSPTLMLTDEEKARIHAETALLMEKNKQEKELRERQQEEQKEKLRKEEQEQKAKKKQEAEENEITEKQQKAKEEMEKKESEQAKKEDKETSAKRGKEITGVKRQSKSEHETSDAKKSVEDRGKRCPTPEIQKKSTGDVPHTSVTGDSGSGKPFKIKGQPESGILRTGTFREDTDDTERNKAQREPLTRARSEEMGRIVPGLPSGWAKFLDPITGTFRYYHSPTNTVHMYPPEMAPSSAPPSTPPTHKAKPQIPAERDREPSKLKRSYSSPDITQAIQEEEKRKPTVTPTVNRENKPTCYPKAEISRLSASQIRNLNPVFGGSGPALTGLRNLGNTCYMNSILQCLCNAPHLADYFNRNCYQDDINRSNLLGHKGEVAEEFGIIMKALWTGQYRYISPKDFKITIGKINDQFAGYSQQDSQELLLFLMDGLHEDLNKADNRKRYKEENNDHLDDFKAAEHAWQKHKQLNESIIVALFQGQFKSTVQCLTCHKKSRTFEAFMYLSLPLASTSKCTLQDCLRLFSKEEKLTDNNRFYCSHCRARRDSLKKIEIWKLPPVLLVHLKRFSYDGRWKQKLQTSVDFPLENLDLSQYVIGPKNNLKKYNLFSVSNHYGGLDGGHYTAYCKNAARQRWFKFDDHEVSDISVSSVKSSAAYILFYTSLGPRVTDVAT
Procedure, shortened: as §1

USP9X = USP9X (UniProt Q93008)
Procedure, shortened: as §1

UniProt O00487 = target: UniProt O00487
Procedure, shortened: as §1

Measured: log2 ratio of Biotin-Ahx-Ub-VS probe labelling

Chain of USP46 (P62068 whole entry): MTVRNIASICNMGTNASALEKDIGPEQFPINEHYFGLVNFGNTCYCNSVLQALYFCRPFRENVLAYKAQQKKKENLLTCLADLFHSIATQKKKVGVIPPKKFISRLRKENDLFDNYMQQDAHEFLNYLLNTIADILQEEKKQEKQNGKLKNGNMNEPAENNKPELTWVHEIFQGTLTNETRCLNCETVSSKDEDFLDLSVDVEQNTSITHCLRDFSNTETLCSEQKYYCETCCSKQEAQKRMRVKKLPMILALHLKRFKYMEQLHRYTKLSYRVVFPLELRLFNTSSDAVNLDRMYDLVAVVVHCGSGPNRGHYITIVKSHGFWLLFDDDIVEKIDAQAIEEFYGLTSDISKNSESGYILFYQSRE
Chain of UniProt O00487 (O00487 whole entry): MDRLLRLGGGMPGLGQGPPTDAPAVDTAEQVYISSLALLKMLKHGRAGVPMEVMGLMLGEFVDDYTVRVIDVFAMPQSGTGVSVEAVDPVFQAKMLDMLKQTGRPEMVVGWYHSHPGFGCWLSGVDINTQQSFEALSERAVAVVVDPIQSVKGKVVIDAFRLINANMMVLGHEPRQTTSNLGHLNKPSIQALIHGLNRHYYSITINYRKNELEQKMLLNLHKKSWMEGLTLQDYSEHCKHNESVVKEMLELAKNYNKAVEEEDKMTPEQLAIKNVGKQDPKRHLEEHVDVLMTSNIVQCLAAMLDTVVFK
Chain of USP7 (Q93009 whole entry, looked up): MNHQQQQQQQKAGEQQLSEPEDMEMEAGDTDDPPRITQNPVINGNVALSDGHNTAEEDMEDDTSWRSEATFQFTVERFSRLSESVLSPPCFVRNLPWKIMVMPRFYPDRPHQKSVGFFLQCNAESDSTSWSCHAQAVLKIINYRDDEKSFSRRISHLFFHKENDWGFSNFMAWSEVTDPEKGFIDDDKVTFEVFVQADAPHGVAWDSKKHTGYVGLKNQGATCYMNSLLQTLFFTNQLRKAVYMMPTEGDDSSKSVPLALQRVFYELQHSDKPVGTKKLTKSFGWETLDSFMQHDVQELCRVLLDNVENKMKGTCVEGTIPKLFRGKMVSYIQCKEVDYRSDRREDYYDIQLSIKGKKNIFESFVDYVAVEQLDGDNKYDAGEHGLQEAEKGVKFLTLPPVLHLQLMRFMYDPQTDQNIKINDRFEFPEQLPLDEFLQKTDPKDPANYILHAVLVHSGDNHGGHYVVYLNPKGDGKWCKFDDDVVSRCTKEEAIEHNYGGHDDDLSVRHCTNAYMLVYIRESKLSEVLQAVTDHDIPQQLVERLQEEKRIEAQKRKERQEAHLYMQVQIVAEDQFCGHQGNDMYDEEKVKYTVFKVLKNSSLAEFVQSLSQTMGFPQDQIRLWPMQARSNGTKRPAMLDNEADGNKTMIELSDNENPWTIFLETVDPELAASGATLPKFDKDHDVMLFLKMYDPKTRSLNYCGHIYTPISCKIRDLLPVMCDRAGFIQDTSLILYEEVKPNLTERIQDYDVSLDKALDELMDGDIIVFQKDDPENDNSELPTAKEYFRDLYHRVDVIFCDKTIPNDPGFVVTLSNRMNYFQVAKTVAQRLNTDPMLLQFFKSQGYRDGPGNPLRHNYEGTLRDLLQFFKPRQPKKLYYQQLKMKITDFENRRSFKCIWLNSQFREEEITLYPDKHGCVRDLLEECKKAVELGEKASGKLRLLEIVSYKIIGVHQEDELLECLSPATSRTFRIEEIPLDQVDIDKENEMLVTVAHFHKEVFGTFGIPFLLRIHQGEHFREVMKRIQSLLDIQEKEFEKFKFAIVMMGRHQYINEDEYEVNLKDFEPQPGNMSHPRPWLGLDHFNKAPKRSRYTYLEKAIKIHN
Chain of USP54 (Q70EL1 whole entry): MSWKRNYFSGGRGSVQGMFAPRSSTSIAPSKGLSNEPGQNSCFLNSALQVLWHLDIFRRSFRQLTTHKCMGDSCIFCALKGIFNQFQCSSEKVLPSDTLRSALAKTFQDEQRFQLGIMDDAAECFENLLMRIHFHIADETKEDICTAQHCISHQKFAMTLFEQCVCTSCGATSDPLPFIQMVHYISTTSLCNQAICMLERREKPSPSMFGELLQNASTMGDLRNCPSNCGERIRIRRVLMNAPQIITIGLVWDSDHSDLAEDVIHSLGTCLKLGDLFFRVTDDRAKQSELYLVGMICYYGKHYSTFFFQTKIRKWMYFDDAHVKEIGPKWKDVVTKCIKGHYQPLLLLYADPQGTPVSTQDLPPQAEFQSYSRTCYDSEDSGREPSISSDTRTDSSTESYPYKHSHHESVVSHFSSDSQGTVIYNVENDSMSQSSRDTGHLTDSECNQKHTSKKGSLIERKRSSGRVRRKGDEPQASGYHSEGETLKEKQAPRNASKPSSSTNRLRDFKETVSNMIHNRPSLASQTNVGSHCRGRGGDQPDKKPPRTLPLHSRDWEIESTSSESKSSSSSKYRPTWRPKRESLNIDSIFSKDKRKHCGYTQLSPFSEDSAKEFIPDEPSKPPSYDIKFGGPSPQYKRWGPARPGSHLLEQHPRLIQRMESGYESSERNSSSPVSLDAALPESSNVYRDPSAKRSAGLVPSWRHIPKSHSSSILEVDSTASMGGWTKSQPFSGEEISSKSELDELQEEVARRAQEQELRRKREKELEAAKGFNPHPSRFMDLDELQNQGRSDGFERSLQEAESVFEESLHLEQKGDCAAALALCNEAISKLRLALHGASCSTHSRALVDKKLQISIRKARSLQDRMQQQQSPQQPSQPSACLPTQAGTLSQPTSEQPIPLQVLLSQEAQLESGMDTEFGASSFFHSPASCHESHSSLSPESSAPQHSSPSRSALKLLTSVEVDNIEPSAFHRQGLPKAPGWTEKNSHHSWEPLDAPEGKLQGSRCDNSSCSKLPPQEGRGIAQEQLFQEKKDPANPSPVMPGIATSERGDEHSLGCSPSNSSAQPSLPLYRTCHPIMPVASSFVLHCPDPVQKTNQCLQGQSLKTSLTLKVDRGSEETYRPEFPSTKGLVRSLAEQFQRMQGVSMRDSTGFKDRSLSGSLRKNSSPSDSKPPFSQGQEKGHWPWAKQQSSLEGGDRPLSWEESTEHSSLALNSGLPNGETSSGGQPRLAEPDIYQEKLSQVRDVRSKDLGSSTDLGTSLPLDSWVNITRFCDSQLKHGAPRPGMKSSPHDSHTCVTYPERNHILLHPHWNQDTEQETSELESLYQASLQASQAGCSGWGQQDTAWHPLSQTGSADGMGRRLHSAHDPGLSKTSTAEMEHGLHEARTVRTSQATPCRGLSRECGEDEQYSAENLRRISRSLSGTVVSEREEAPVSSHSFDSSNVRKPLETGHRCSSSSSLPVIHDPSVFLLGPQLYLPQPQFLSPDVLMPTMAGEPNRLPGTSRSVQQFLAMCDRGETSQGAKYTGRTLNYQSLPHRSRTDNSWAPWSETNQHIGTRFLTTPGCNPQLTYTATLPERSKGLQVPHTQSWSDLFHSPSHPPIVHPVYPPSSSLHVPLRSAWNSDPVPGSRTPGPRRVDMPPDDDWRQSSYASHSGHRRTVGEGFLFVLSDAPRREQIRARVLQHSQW

O=C(CCl)NC(Cn1ccccc1=O)c1ccccc1 (stereo not given)
inactive: USP42 -0.346 | USP46 0.258 | USP47 -0.4 | USP48 0.0761 | USP5 0.132 | USP54 0.317 | USP7 -0.205 | USP8 -0.0535 | USP9X -0.00544 | UniProt O00487 0.0216
